Shown are actives, neighbours in structure and some others; about 2.5% of the full set was active somewhere.
LGR2 inh: blocks bursicon-induced cAMP signaling via Drosophila LGR2; 0.35% of 380,000 active; AID 720647; inhibition, % at 9.99 µM; HEK293 LGR2, CRE-luciferase, bursicon-stimulated, 4 h;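 active means drop in luminescence signal, shown as inhibition above about 50% in the replicate tests, limit read from the data, passing the limit was not always enough; inconclusive means probably only some replicates passing the limit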;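 further: agonist challenge used bursicon conditioned medium at about half maximal strength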
TWEAK Fn14 block: TWEAK-Fn14 signaling inhibition; AID 1159606; TWEAK-stimulated Fn14 reporter cells, luciferase luminescence, 8 h; 2% of 360,000 active; inhibition, % at 10 µM; in the data active means inhibition above about 50%
EBV LMP1 NFkB: Epstein-Barr LMP1 NF-kappaB reporter inhibition. LMP1-induced NF-kappaB luciferase reporter cells, luminescence. AID 504558. inhibition, % at 12.5 µM. 0.69% of 350,000 active; in the data active means inhibition above about 41%; inconclusive means no clear call, values can overlap the other calls;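 further: 0% = neutral control wells and 100% = reference inhibitor control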
EWS-Fli block: inhibitors of EWS/Fli oncoprotein transcriptional activity; A673 NR0B1-luciferase reporter, viability-normalised; 0.67% of 350,000 active; inhibition, % at 12.6 µM;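 active means mean inhibition of at least 50% after viability correction, with every replicate also passing that limit; inconclusive means mean reaches 50% but only one of two replicates passes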;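 further: firefly luciferase signal divided by Alamar Blue viability fluorescence both relative to DMSO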
TROY signal inh: inhibitors of TROY-dependent NF-kB signaling. Q293 LMP1-TROYcd NF-kB luciferase reporter, 4 h. inhibition, % at 10 µM. 0.98% of 360,000 active. AID 1347056;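 active means compounds whose plate-normalised and pattern-corrected inhibition of the luciferase reporter signal at the single screening dose is 50% or more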
* = called active by the depositor; ? = inconclusive; / = not tested or not shown; ! = a repeat was not active.

SMILES	LGR2 inh	TWEAK Fn14 block	EBV LMP1 NFkB	EWS-Fli block	TROY signal inh
C[C@H](CO)N1C[C@H](C)[C@@H](CN(C)C(=O)Nc2ccc3c(c2)OCO3)Oc2ccc(NC(=O)Cn3cnnn3)cc2CC1=O	20.4	/	/	-16.4	/
Cc1cccc(OCCNc2ccc([N+](=O)[O-])cn2)c1	1.4	-1.9	-23.4	-1.2	-21.5
CCCn1c(C)cc(C(=O)COC(=O)c2nccnc2N)c1C	31.4	71.6*	31.0	-33.3	55.9*
CCOc1ccccc1C(=O)N[C@H](C(=O)OCc1cc([N+](=O)[O-])cc2c1OCOC2)C(C)C	-7.9	21.1	49.4*	/	-2.3
c1ccc(-c2noc(-c3ccc4c(c3)OCO4)n2)nc1	/	100.8*	77.7*	/	85.0*
NC(=S)n1[nH]c(-c2ccc([N+](=O)[O-])cc2)c(N=Nc2cccc(Cl)c2)c1=O	30.6	71.8*	13.4	44.2	55.7*
CC12CCC(O)CC1=CCC1C2CCC2(C)c3[nH]ncc3CC12 (stereo not given)	5.6	12.3	1.7	-15.1	51.0*
CC1(C)CC(=O)C=C(NCCN2CCN(C(=S)Nc3ccccc3)CC2)C1	2.7	10.1	69.7*	6.8	-11.0
CC(C)C#Cc1cnc2c(c1)C(=O)N([C@H](C)CO)C[C@H](C)[C@H](CN(C)C(=O)Nc1cc(F)ccc1F)O2	-14.0	/	/	-1.1	/
CN(C)C(=O)C[C@@H]1CC[C@H]2[C@@H](COC[C@@H](O)CN2CC2CCCCC2)O1	-0.4	/	/	-1.5	/
Oc1ccc(-c2n[nH]c(=S)n2-c2ccc3c(c2)OCCO3)c(O)c1	21.9	51.9*	26.2	/	-5.0
COc1ccc(C(=O)Nc2ccccc2C(=O)Nc2ccc(C(=O)O)cc2)cc1	-20.8	81.4*	4.6	-29.5	1.0
C[C@H](CO)N1C[C@H](C)[C@H](CN(C)C(=O)c2ccc(F)cc2)Oc2ncc(C3=CCCC3)cc2C1=O	-4.4	/	/	-1.0	/
CC1(C)COC(/C=C/c2ccc([N+](=O)[O-])cc2)=N1	-10.1	62.0*	8.7	/	-66.4
COc1cc(/C=C2\CC(C(C)(C)C)C/C(=C\c3cc(OC)c(OC)c(OC)c3)C2=O)cc(OC)c1OC (stereo not given)	42.0	64.2*	?	82.3*	12.1
O=C(Nc1nc2cc3c(cc2s1)OCCO3)c1cccc(N2C(=O)CCC2=O)c1	4.1	19.5	28.2	15.8	-58.0
COc1ccccc1CN1[C@@H]2CN(C(=O)C3CCCCC3)c3ccccc3[C@@H]2[C@@H]1CO	-3.4	/	/	17.2	/
COc1ccc2nc(NC(=O)C3CCN(S(=O)(=O)c4cccc5nsnc45)CC3)sc2c1	/	97.3*	27.8	/	61.5*
CCn1c2ccccc2c2cc(Nc3cc(C)nc4ncnn34)ccc21	-0.4	34.7	-0.5	64.2*	27.4
COc1ccc(-c2csc(NC(=O)CSc3nc4ccccc4c(=O)[nH]3)n2)cc1	-9.2	-36.6	-9.0	-19.9	41.1
O=C(C[C@@H]1C=C[C@@H](NC(=O)C2CCC2)[C@H](CO)O1)NC1CCCCC1	-1.9	/	/	-0.8	/
CN(CC(=O)O)S(=O)(=O)c1cc(Cl)ccc1Cl	-6.7	39.2	-5.4	6.7	57.4*
Nc1cc(=O)[nH]c(SCCSc2cc(Cl)ccc2Cl)n1	0.7	-21.1	51.4*	5.5	-12.0
Cc1ccc(C(=O)Nc2ccccc2C(=O)N2CCCC2)cc1[N+](=O)[O-]	-1.1	100.1*	-3.7	/	90.4*
O=C1N/C(=C/c2cccn2-c2ccccc2)C(=O)N1Cc1ccc(F)cc1	29.2	0.8	16.5	/	0.2
SMILES	LGR2 inh	TWEAK Fn14 block	EBV LMP1 NFkB	EWS-Fli block	TROY signal inh
CC(C)N(C(=O)Nc1ccc2nsnc2c1)C(C)C	82.2*	/	/	-25.9	/
COc1ccc(-c2csc(NC(=O)c3ccccc3NS(=O)(=O)c3ccc(C)cc3)n2)cc1	32.5	92.9*	5.0	15.0	69.9*
CC(C)NC(=O)NCC[C@H]1CC[C@H](NS(=O)(=O)c2ccc(-c3ccccc3)cc2)[C@H](CO)O1	-24.8	/	/	6.3	/
CN(C)/C=C1\C(=O)ON=C1c1ccccc1	9.6	-4.3	6.3	1.1	11.4
CC(C)N(CC(=O)Nc1ccc(Cl)cc1C(F)(F)F)C(=O)CCl	3.5	63.5*	-21.0	34.1	-5.4
FC(F)(F)c1nc(N2CCN(c3ccccc3)CC2)nc2c1CCCCC2	/	93.5*	-3.5	/	57.2*
O=C1c2ccccc2C2=Nc3ccccc3SC(c3ccc(Cl)cc3)C12 (stereo not given)	18.4	39.1	-8.1	-6.3	37.1
CN(C)CCCNc1c2ccccc2nc2ccccc12	91.7*	-4.8	-30.9	47.9	-46.8
CN(C)S(=O)(=O)c1cccc(NC(=O)c2ccc(COc3ccccc3)cc2)c1	7.9	90.3*	15.8	9.2	58.2*
O=C(N[C@H]1CC[C@H](CCNS(=O)(=O)Cc2ccccc2)O[C@H]1CO)c1ccc2c(c1)OCO2	5.3	/	/	-7.2	/
CO[C@H]1CN(C)C(=O)c2ccc(NC(=O)C3CCOCC3)cc2OC[C@@H](C)N(C(=O)c2ccccc2)C[C@H]1C	4.3	/	/	-3.8	/
Cc1nc(Oc2ccc(S(=O)(=O)N3CCOCC3)cc2Cl)c2c3c(sc2n1)CCCC3	10.2	60.1*	9.2	/	29.3
Cc1ccc(C(=O)NCc2ccc3c(c2)OCO3)c(Cl)c1	-53.4	-10.8	-10.3	-22.3	-51.0
Cc1cc(Nc2ccccc2)c2c([N+](=O)[O-])cc(C)c(C)c2n1	/	-2.4	42.0*	/	-17.2
Cc1ccc2nc(-c3ccc(O)c(O)c3)cn2c1	?	68.5*	2.9	1.4	-8.7
CCC(C)N(CC(=O)Nc1cccc(C)c1C)C(=O)CCl (stereo not given)	/	59.6*	36.8	/	7.8
CC(C)NC(=O)NCC[C@H]1CC[C@@H](NS(=O)(=O)c2ccccc2)[C@H](CO)O1	5.4	/	/	-4.3	/
COc1cccc(-c2ccc3ncnc(NCc4cccc(C)c4)c3c2)c1	13.7	62.9*	13.1	7.6	50.0*
O=C(NC1CCCCC1)C1CCCN1S(=O)(=O)c1ccc(F)cc1 (stereo not given)	-4.3	15.9	8.0	2.6	78.0*
CCN(CC(O)CON=C1c2ccccc2-c2ccccc21)S(=O)(=O)c1ccc(Cl)cc1 (stereo not given)	11.0	63.2*	-4.8	/	13.1
CN1C(=O)c2cc(NC(=O)Cc3cccs3)ccc2OC[C@@H]2O[C@@H](CC(=O)O)CC[C@H]21	8.4	/	/	-4.4	/
O=C(Nc1ccc2c(c1)OCCO2)c1ccc(Cl)c([N+](=O)[O-])c1	-47.3	-12.9	-2.8	/	-28.1
Cc1ccc(-c2cnc3c(Nc4cccc(OC(F)(F)C(F)F)c4)nccn23)cc1	-0.3	3.9	/	-24.4	-7.8
C[C@H](CO)N1C[C@H](C)[C@H](CN(C)CC2CC2)Oc2cc(C#Cc3ccccc3F)ccc2S1(=O)=O	14.0	/	/	2.6	/
COCCNC(=O)C[C@H]1C[C@H]2c3cc(NC(=O)CN(C)C)ccc3O[C@H]2[C@H](CO)O1	-14.3	/	/	4.2	/

Source: PubChem BioAssay
